Screening results deposited in PubChem by National Center for Advancing Translational Sciences (NCATS).
An excerpt weighted towards active compounds, which were near 3.7% of everything screened.
GLP-1R agonist – qHTS of GLP-1 Receptor Agonists; 380,000 tested, 0.007% active; Potency, µM (doses to about 45.6 µM), without a hit: at the highest dose activation, actives largely listed as activators; HEK293 GLP-1R CRE-luciferase, luminescence, 4-6 h; cells express a hypersensitive GLP-1R form; Glucagon-like peptide 1 receptor (Homo sapiens), P43220; also: % of control where 0% means no effect
Target sequence (P43220 whole entry, looked up): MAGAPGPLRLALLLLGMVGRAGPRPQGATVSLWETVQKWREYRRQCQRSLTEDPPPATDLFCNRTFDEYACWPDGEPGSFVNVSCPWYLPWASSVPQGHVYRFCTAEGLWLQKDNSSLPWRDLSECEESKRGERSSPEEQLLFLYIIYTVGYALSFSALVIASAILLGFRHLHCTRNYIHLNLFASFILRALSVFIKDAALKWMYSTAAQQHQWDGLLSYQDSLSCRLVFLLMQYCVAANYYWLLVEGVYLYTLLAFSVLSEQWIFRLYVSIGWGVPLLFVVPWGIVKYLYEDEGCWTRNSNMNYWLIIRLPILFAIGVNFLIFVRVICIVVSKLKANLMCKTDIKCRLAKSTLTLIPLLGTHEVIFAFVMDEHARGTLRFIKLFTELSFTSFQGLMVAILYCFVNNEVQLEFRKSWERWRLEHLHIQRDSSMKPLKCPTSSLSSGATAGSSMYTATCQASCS
GLP1R inv ag – qHTS of GLP-1 Receptor Inverse Agonists (Inhibition Mode); 410,000 tested, 1.6% active; Potency, µM (top dose mostly 38.3 µM), without a hit: top-dose activity change, negative = inhibition, actives largely listed as inhibitors; HEK293 GLP-1R CRE-luciferase, luminescence, 24 h; GLP-1R form is constitutively active; AID 624417, 2012; also: % is scaled to controls: 0 for no effect and ±100 for the full control effect; nearly all actives have a fitted effect of over 55% in size
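HEK293 cells stably co-expressing constitutively active GLP-1R and a cAMP-responsive luciferase reporter were seeded in DMEM with 10% Nu serum, given compounds after 12 h, and incubated 24 h at 37 deg C. Luminescence was then read.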
HepG2 tox-1 – qHTS for Inhibitors of TGF-b: Cytotox Counterscreen; HepG2 CAGA-GFP viability, ATP luminescence, 18 h; Potency, µM (series often up to 46.1 µM), inactives show at the top dose activity change, negative = cytotoxicity, actives largely listed as cytotoxic; 410,000 tested, 0.76% active
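CellTiter-Glo luminescence gave cytotoxicity after 18 hours at 37 degrees C. The cells were HepG2 CAGA-GFP in 1% FBS DMEM, stimulated with 500 pg/mL TGF-beta after compound addition. %Activity was normalised to no-cell wells (complete cell-killing) and DMSO (no toxicity), and curves were fitted and classified.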
ATXN2 expr inh – Primary qHTS for Inhibitors of ATXN expression; HEK-293 ATXN2-luciferase reporter, luminescence, 24 h; Potency, µM (series often up to 57 µM), inactives show top-dose activity change, negative = inhibition, most hits filed as inhibitors; 360,000 tested, 0.72% active; AID 1745845, 2022; also: % is scaled to controls: 0 for no effect and ±100 for the full control effect; nearly all actives have a fitted effect of over 55% in size
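qHTS (up to 57 uM final) was run with 24 h compound exposure of reporter cells at 37 °C. Each well was multiplexed: SteadyGlo luminescence measured ATXN2-luciferase expression after a fluorogenic Gly-Phe-AFC viability readout (25 uM final).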
S2 tox – Viability Counterscreen for Primary qHTS for Inhibitors of ATXN expression. S2 cells (HEK-293 line with an ATXN2-luciferase reporter) viability, CellTiter-Fluor protease fluorescence, 24 h. Potency, µM (highest dose often 56.7 µM), hits mostly cytotoxic. 400,000 tested, 0.49% active; also: nearly all actives have a fitted effect of over 40% in size
TGFb SMAD3 inh – qHTS for Inhibitors of TGF-b. 410,000 tested, 1.2% active. Potency, µM (titrated, usually from 46.1 µM), for inactives: top-dose activity, negative = inhibition, usual class: inhibitors. HepG2 CAGA-GFP TGF-b/SMAD3 reporter, GFP fluorescence, 18 h; TGF-beta stimulated, 500 pg/mL final; also: % is scaled to controls: 0 for no effect and ±100 for the full control effect; nearly all actives have a fitted effect of over 65% in size
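Inhibition of TGF-beta-driven CAGA-GFP reporter expression in HEPG2 cells is measured by cellular GFP fluorescence after 18 h stimulation with 500 pg/mL recombinant TGF-beta in 1% FBS medium at 37 degrees C.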
TGFb confirm – qHTS for Inhibitors of TGF-b: Confirmation of Cherry Picks; shares compounds with TGFb SMAD3 inh; HepG2 CAGA-GFP TGF-b reporter, GFP fluorescence, 18 h; cells stimulated with TGF-beta, 500 pg/mL; Potency, µM (doses to about 46.1 µM), for the others: at the top dose activity, negative = inhibition, most hits filed as inhibitors; 1,600 tested, 63% active; also: % is scaled to controls: 0 for no effect and ±100 for the full control effect; nearly all actives have a fitted effect of over 65% in size
HepG2 tox-2 – qHTS for Inhibitors of TGF-b: Cytotox Counterscreen for Cherry Picks | shares compounds with TGFb SMAD3 inh | HepG2 CAGA-GFP viability, ATP luminescence, 18 h; cells stimulated with TGF-beta, 500 pg/mL | Potency, µM (series often up to 46.1 µM), for inactives: top-dose activity, negative = cytotoxicity, usual class: inhibitors | 1,600 tested, 27% active | AID 720535, 2013; also: % is scaled to controls: 0 for no effect and ±100 for the full control effect; nearly all actives have a fitted effect of over 70% in size
TGFb CCL64 inh – qHTS for Inhibitors of TGF-b: CCL64 Cells Orthogonal Assay for Cherry Picks; CCL64 CAGA-GFP reporter, TGF-b stimulated, GFP fluorescence, 18 h; AID 720536, 2013; Potency, µM (titrated, usually from 46.1 µM), without a hit: top-dose activity, negative = inhibition, usual class: inhibitors; 1,600 tested, 41% active; shares compounds with TGFb SMAD3 inh; also: nearly all actives have a fitted effect of over 65% in size
TGFb COP inh – qHTS for Inhibitors of TGF-b: Hit Validation in HepG2 Cells using COP promoter. 1,600 tested, 3% active. HepG2 COP-GFP TGF-b reporter, GFP fluorescence, 18 h; cells stimulated by added recombinant TGF-beta. Potency, µM (titrated, usually from 46.1 µM), for inactives: at the highest dose activity, negative = inhibition, usual class: inhibitors. shares compounds with TGFb SMAD3 inh. AID 720537, 2013; also: nearly all actives have a fitted effect of over 70% in size
* hit, by the source's call; i = inactive; u = inconclusive; x = not tested or not shown; [ ] = dose if it differs, or a comment. Calls follow the shape of the dose curve; as a rule, active = well fitted curve in the direction sought with a large enough effect; inconclusive = small, poorly fitted or top-dose-only effect, or another doubt; inactive = no such curve, though single readings can be large; an effect the other way counts as inactive or inconclusive. Potency is read from the fitted curve at half-maximal effect.

SMILES	GLP-1R agonist	GLP1R inv ag	HepG2 tox-1	ATXN2 expr inh	S2 tox	TGFb SMAD3 inh	TGFb confirm	HepG2 tox-2	TGFb CCL64 inh	TGFb COP inh
O=C1c2[nH]nc(-c3ccccc3O)c2C(c2cccc(OCc3ccccc3)c2)N1CCO (stereo not drawn)	x	-1.5%	-4.5%	x	x	-5.8%	x	x	x	x
O=C(NC(NC1CCS(=O)(=O)C1)C(=O)c1cccs1)c1ccccc1 (stereo not drawn)	-3.4%	3.2%	5.8%	8.1%	i	-0.5%	x	x	x	x
CC1Sc2ccc(S(=O)(=O)N3CCC(C(=O)Nc4ccc(Cl)cc4)CC3)cc2NC1=O (stereo not drawn)	0.3%	u	-9.5%	x	u	20µM*	5.17µM*	u	u	30.4%
O=[N+]([O-])c1cccc2nc3ccccc3c(NCCCn3ccnc3[N+](=O)[O-])c12	-0.6%	u	-5.3%	0.267µM*	u	0.112µM*	0.103µM*	0.206µM*	0.164µM*	24.3%
O=C(CSc1nc2c([nH]c3ccccc32)c(=O)n1-c1ccc(F)cc1)NC1CCCCC1	x	-11.0%	-59.8%	x	x	u	x	x	x	x
O=C(CN1C(=O)CC(c2ccco2)Sc2ccccc21)Nc1cccc(C(F)(F)F)c1 (stereo not drawn)	14.8%	u	-8.6%	u	u	6.7%	x	x	x	x
CCC(=O)Nc1cccc(-c2cnc3ccccc3n2)c1	6.3%	0.0%	-8.6%	48.3%	i	10.7%	x	x	x	x
Cc1cc(Nc2ccccc2)nc(NCc2ccccc2)n1	15.1%	8.91µM*	-55.2%	u	i	10µM*	3.7%	u	14.6µM*	63.2%
COc1ccc(C2=NNC(=Nc3cc(S(=O)(=O)N(C)C)ccc3C)SC2)c(OC)c1	-2.4%	u	-29.9%	x	u	u	u	u	u	27.8%
C[C@]12c3[nH]c4cc(-c5ccco5)ccc4c3CCN1C(=O)[C@@H](CC(=O)NCCC1=CCCCC1)C[C@@H]2C(=O)N1CCOCC1	0.3%	u	2.9%	0.0%	u	11.2µM*	u	u	u	50.3%
COc1ccc(NC(=S)N(CCCN2CCCC2)Cc2cccn2Cc2ccc(Cl)cc2)cc1Cl	-5.3%	u	6.31µM*	x	x	3.16µM*	u	u	u	-1.1%
CC1CCN(S(=O)(=O)c2ccc3c(c2)N(CC(=O)NC(C)C)C(=O)CS3)CC1	x	8.9%	-0.7%	5.4%	i	-25.4%	x	x	x	x
O=C(CSc1nc(NS(=O)(=O)c2ccccc2)cc(=O)[nH]1)Nc1ccc(Cl)cc1	-1.5%	-1.4%	-27.3%	-26.2%	i	0.7%	x	x	x	x
Cc1cccc(CCN2C(Nc3ccccc3)=NC[C@@H]2CC(C)C)c1	-4.6%	u	0.8%	u	u	6.31µM*	5.17µM*	u	u	86.9%
COc1ccc([C@H]2CC(=O)C=C(c3ccc(Oc4ccccc4)cc3)C2)cc1OC	23.1%	u	-24.7%	-19.2%	i	7.94µM*	9.2µM*	-20.9%	u	-1.7%
O=C(NCCCCc1ccccc1)c1ccccc1	1.3%	-11.0%[7.66 µM]	-65.2%	-3.9%	i	15.0%	x	x	x	x
CC(C)C[C@H]1CN=C(Nc2ccccc2)N1CCc1cccc(F)c1	-3.2%	u	-26.3%	-30.7%	i	7.08µM*	5.8µM*	u	13µM*	54.1%
CCC(C)C(NC(=O)OC(C)(C)C)C(=O)NC1COC2CC(n3cc(C)c(=O)[nH]c3=O)OC12 (stereo not drawn)	x	x	-2.5%	x	x	-6.7%	x	x	x	x
CCCCCCCCCCCCCCCC(=O)OC[C@@H](NC(=O)C(Cl)Cl)[C@H](O)c1ccc([N+](=O)[O-])cc1	-3.0%	x	x	5.0%	i	x	x	x	x	x
COc1ccc(CCC(=O)c2c(O)cc(O[C@@H]3O[C@H](CO)[C@@H](O)[C@H](O)[C@@H]3O[C@@H]3O[C@@H](C)[C@H](O)[C@@H](O)[C@@H]3O)cc2O)cc1O	x	x	x	-2.1%	x	x	x	x	x	x
CCC(C)Nc1nc(-c2ccccn2)nc2ccccc12 (stereo not drawn)	7.7%	u	-14.3%	u	u	u	14.6µM*	u	11.6µM*	71.6%
CN(C)C(=O)c1cccc(-c2cc(NC=O)c3ncc(-c4ccc(F)cc4)n3c2)c1	11.6%	-4.1%	-14.8%	0.0%	i	8.91µM*	5.17µM*	-13.3%	u	16.8%
COc1ccc(C2=NN(C(=O)COC(=O)c3ccc(S(C)(=O)=O)c([N+](=O)[O-])c3)C(c3ccco3)C2)cc1 (stereo not drawn)	-12.1%	u	8.91µM*	u	x	8.91µM*	u	u	2.91µM*	u
Cc1cc(C)n(C(C)CC(=O)Nc2cccc(C#N)c2)n1 (stereo not drawn)	x	-1.7%	-26.2%	-9.2%	i	-1.7%	x	x	x	x
CCOc1ccc(CCN2C(=S)N([C@@H](CC(C)C)CN3CCC[C@@H]3CN3C(=S)NC[C@@H]3Cc3ccccc3)C[C@@H]2Cc2ccc(O)cc2)cc1	0.8%	u	-15.7%	-22.9%	i	7.94µM*	u	u	u	27.1%
COc1cccc(-c2cnc3c(NC=O)cc(-c4ccc(S(C)(=O)=O)cc4)cn23)c1	25.9%	9.5%	-3.3%	-20.6%	i	1.78µM*	4.61µM*	-29.5%	2.06µM*	30.9%
